Efflux pump inh = inhibitors of Candida antifungal efflux pumps expressed in yeast. S. cerevisiae Candida pump triplex, Nile Red efflux. inhibition, % at 10 µM. 0.44% of 330,000 active;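 active = plate passing quality check with inhibition over a set limit, or well fluorescence over plate mean plus 4 SD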;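 note: Nile Red retained in pooled yeast measured as flow cytometry median fluorescence; 0% = buffer negative control and 100% = Enniatin B positive control; higher means more Nile Red kept so more efflux inhibition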
PvdQ acylase = P. aeruginosa PvdQ acylase inhibition; AID 488965; purified PvdQ acylase, fluorescence plate reader; inhibition, % at 10 µM; 0.063% of 340,000 active; in the data active = inhibition above about 30%, passing the limit was not always enough;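 note: 0% = vehicle neutral wells and 100% = reference inhibitor wells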
PDI turbidity = PDI (human) enzyme inhibition | inhibition, % at 10 µM | 0.052% of 350,000 active | AID 588391 | PDI insulin aggregation turbidity, A650, 90 min | P07237;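 active = mean inhibition across replicates of 30% or more, whatever share of single replicates reach that level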
Rtt109 Vps75 = blocks Candida albicans Rtt109/Vps75 acetyltransferase activity; Q5AAJ8; purified Rtt109/Vps75, ThioGlo CoA-SH fluorescence, 4 h; inhibition, % at 34.9 µM; 0.16% of 330,000 active; AID 540336;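 active = inhibition of at least 50% in every replicate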
Target sequence (Q5AAJ8 whole entry, looked up): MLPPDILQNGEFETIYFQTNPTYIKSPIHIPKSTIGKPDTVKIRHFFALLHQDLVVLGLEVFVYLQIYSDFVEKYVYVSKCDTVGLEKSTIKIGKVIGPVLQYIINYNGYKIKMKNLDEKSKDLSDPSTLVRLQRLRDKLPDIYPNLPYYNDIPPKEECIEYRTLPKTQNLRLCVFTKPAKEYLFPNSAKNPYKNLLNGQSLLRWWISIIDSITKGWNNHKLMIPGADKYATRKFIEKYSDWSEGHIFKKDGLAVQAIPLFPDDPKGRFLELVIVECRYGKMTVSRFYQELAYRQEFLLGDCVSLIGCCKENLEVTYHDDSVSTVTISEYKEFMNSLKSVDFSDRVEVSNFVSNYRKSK
ERp5 block = inhibitors of human ERp5 | Q15084 | ERp5 insulin aggregation, absorbance 650 nm, 90 min | inhibition, % at 9.99 µM | 0.05% of 350,000 active | AID 651711;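 active = mean replicate inhibition above about 25%, with every replicate also reaching it, limit read from the data, passing the limit was not always enough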
Starred values were filed as active, the others as inactive; ? = inconclusive; . = no result shown; ! = not confirmed by another sample. A selection: hits, their analogues and other compounds. The true share with any hit is near 0.54%.

SMILES | Efflux pump inh | PvdQ acylase | PDI turbidity | Rtt109 Vps75 | ERp5 block
COc1cc(OC)cc(-n2c3nc4ccccc4nc3c3c(=O)n(CC4CCCO4)cnc32)c1 (stereo not given) | 1.1* | . | . | . | .
Cc1ccc([C@H]2N[C@]3(CCCN(Cc4ccc(Cl)cc4)C3=O)[C@H]3C(=O)N(C)C(=O)[C@@H]23)cc1 | . | . | -15 | . | 26*
CN1[C@H](C(=O)NCc2ccccn2)[C@@H](CO)[C@@H]2Cn3c(ccc(-c4cccc(F)c4)c3=O)[C@@H]21 | . | . | . | . | -8
O=C(Nc1cccc(-c2nc3cccnc3s2)c1)c1cccnc1Cl | 0 | 6 | 0 | 60* | 6
CO[C@@H]1CN(C)C(=O)c2ccc(NS(C)(=O)=O)cc2OC[C@@H](C)N(C(=O)NC(C)C)C[C@H]1C | . | . | . | . | 2
CC(C)NC(=O)N(C)C[C@@H]1Oc2ncc(C#CC3CC3)cc2C(=O)N([C@H](C)CO)C[C@@H]1C | . | . | . | . | 1
O=C1OC(NC(=O)c2ccccc2)C(n2cc(CO)nn2)=C1Cl (stereo not given) | 0 | -14 | 23 | 193* | .
O=C(NCC1CCCCC1)c1cc(Br)ccc1Cl | 0 | 34* | 0 | -10 | 2
C[N+](C)(CCOc1ccccc1)Cc1ccccc1 | . | -8 | -9 | -4 | -3
O=C(Nc1ccc(Oc2cccnc2)cc1)C1CCN(Cc2cc(Cl)ccc2O)CC1 | 0 | 12 | 4 | 59* | 3
Cc1ccc(S(=O)c2ccc(C)cc2)cc1 | 0 | 79* | 8 | -11 | .
O=S(=O)(Nc1ccc(-c2nnc(SCc3ccc(Cl)cc3)o2)cc1)c1ccccc1 | 0 | 11 | 7 | 57* | .
CCOc1ccc(NC(=O)c2ccccn2)cc1 | 0 | 37* | -1 | -11 | 0
Cc1ccc2nc(-c3ccccc3)cn2c1 | 0 | -5 | 14 | -3 | .
O=C1[C@@H](c2ccccc2)CC[C@@H]2C=CC[C@H]3CCN1[C@@H]32 | . | . | . | . | 31*
O=C1N[C@@H](Cc2ccccc2)[C@@H](c2ccco2)O1 | 0 | 49* | -4 | 2 | 4
O=C(c1ccncc1)N1CC2(C1)[C@@H](c1ccccc1)[C@@H](CO)N2C(=O)CC1CC1 | . | . | . | . | -4
Cc1ccc(CN2CCC[C@]3(N[C@H](c4ccc(C)cc4)[C@@H]4C(=O)N(C)C(=O)[C@@H]43)C2=O)cc1 | . | . | 3 | . | 2
Cc1ccc(NC(=O)c2ccc(NCCc3ccccc3)c([N+](=O)[O-])c2)cc1F | 0 | -7 | 0 | -1 | .
O=[N+]([O-])c1cnccc1Nc1ccccc1 | 0 | -8 | 0 | -2 | .
O=C(O)CSCC(=O)Nc1cc(C(F)(F)F)ccc1Cl | 0 | 13 | 7 | 66* | .
CC1=C([C@H](O)CCc2ccccc2)[C@H](CO)n2c(=O)n(-c3ccccc3)c(=O)n2C1 | . | . | . | . | 0
Cc1nnc(N2C(=O)c3cccc4c([N+](=O)[O-])ccc(c34)C2=O)s1 | 2.1* | -8 | 9 | 6 | 0
O=C(/C=C\c1ccccc1)Nc1ccc(NC(=O)c2ccco2)cc1 | 0 | 1 | 13 | 8 | 0
NC(=S)N/N=C/c1cccc(/C=N/NC(N)=S)c1 | 0 | -7 | -4 | -4 | ?
SMILES | Efflux pump inh | PvdQ acylase | PDI turbidity | Rtt109 Vps75 | ERp5 block
CC[C@]12c3[nH]c4cc(-c5ccco5)ccc4c3CCN1C(=O)[C@@H](CC(=O)NCc1ccc(OC)c(OC)c1)C[C@@H]2C(=O)N1CCN(C(=O)c2ccco2)CC1 | 0 | -15 | 38* | 5 | 0
CN(CC(=O)Nc1ccc(F)c(F)c1F)C(=O)c1cc(-c2ccncc2)nc2ccccc12 | 0 | -12 | -2 | 7 | 29*
O=C(COc1ccccc1)OCC(=O)c1ccc(S(=O)(=O)N2CCCCC2)cc1 | 0 | 40* | 1 | -6 | -2
Cc1ccc(S(=O)(=O)N[C@@H]2CC[C@@H](CC(=O)NC3CCCCC3)O[C@H]2CO)cc1 | . | . | . | . | -1
N=c1n(CCN2CCCCC2)c2ccccc2n1CC(O)c1ccc(Cl)c(Cl)c1 (stereo not given) | 0 | -11 | 11 | 58* | .
COc1ccc2c3c([nH]c2c1)[C@H](CO)N(S(C)(=O)=O)CC31CCN(CC2CC2)CC1 | . | . | . | . | 9
CS(=O)(=O)Nc1ccc2c(c1)[C@H]1C[C@H](CC(=O)O)O[C@@H](CO)[C@H]1O2 | . | . | . | . | -6
O=C(Nc1ccccc1)N1C[C@@H]2[C@H](c3ccccc31)[C@@H](CO)N2Cc1ccc(F)cc1 | . | . | . | . | 4
O=C(O)/C=C/C(=O)c1ccc2c(c1)CCc1ccccc1-2 | 0 | -18 | 22 | 144* | 13
CC(C)NC(=O)NCC[C@H]1CC[C@H](NS(=O)(=O)c2ccc(-c3ccccc3)cc2)[C@H](CO)O1 | . | . | . | . | 0
COc1ccc2c3c(n(C)c2c1)[C@@H](CO)N(C(=O)Nc1ccc(F)cc1)CC31CCN(C(=O)CN2CCOCC2)CC1 | . | . | . | . | 0
Cc1cccc(NC(=O)c2ccc3c(c2)OCCO3)n1 | 0 | 37* | -8 | 2 | .
